# PubChem BioAssay (NCI)
# About 83,000 compounds went through this panel and 20% of them were active in at least one assay; those are over-represented in the sample as a whole.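 Treatment: one concentration, 48 hours, 96-well format. Scoring: percent growth, with anything below 10 considered active.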 A number with no mark means an inactive call. Calls of active or inactive are those of the source.
# How the values were obtained:
# Assay in all cases: NCI-60 one-dose screen, 48 h (100 = growth as untreated, 0 = no growth, -100 = all killed)
# Conditions in all cases: 10 µM
# SK-MEL-2 melanoma = tested on: SK-MEL-2 melanoma
# EKVX NSCLC = tested on: EKVX NSCLC
# SN12C renal = tested on: SN12C renal
# UO-31 renal = tested on: UO-31 renal
# TK-10 renal = tested on: TK-10 renal
# ACHN renal = tested on: ACHN renal
# CAKI-1 renal = tested on: CAKI-1 renal
# A498 renal = tested on: A498 renal
# CCRF-CEM leukemia = tested on: CCRF-CEM leukemia
# MOLT-4 leukemia = tested on: MOLT-4 leukemia
Structure (SMILES),growth (SK-MEL-2 melanoma),growth (EKVX NSCLC),growth (SN12C renal),growth (UO-31 renal),growth (TK-10 renal),growth (ACHN renal),growth (CAKI-1 renal),growth (A498 renal),growth (CCRF-CEM leukemia),growth (MOLT-4 leukemia)
O=C(COc1cccc(/C=C2\CSc3ccc(Cl)cc3C2=O)c1)c1ccc(Cl)cc1,44.2%,70.3%,79.7%,-7.04% (active),127%,81.7%,61.2%,91.3%,-26.1% (active),
c1cnc2[nH]cc(-c3nc(-c4ccsc4)cs3)c2c1,102%,42.6%,92%,62.7%,138%,85.3%,96.3%,,,
CCOC(=O)C1=CSC2=NC3=C(CCC/C3=C\c3cc(OC)c(OC)c(OC)c3)C(c3cc(OC)c(OC)c(OC)c3)N12 (stereo unspecified),106%,95.1%,54.4%,69.9%,84.7%,45.9%,66.3%,78.4%,16.8%,
C=CCn1c(SCC(=O)Nc2ccc(C(=O)/C=C/c3ccc(Cl)cc3)cc2)nnc1-c1cc(-c2ccccc2)nc2ccccc12,97.2%,79.1%,70.8%,35.4%,94.8%,82.3%,61.7%,81.4%,,
COc1ccc(-c2cc(-c3ccc(OC)c(OC)c3)nc(SCCCC(=O)NO)n2)cc1,-5.66% (active),-15.3% (active),5.59% (active),-74.3% (active),-0.0305% (active),-24.9% (active),-29.2% (active),-32.4% (active),,
Cc1cc(Cl)ccc1Nc1nc(C(F)(F)F)ccc1C(=O)N/N=C/c1cccc(O)c1,16%,20.8%,52.3%,6.02% (active),85.9%,28.3%,25.5%,-41.5% (active),4.04% (active),3.63% (active)
COc1cc(C(=O)/C=C/c2c[nH]c3ccccc23)cc(OC)c1OC,19.5%,35.2%,25.2%,20.9%,48%,18.7%,27.6%,10.2%,,
CC(=O)Nc1ccc(S(=O)(=O)c2ccnc3cc(Cl)ccc23)cc1,79.2%,86.7%,81%,106%,82.3%,69.3%,75.3%,95.9%,52.9%,
COc1cc(C2CC(c3cc(Cl)c(C)cc3O)=NN2c2ccc(S(N)(=O)=O)cc2)cc(OC)c1OC (stereo unspecified),37.7%,16.9%,13.7%,4.12% (active),15.3%,3.29% (active),11.4%,43.3%,,
Nc1c(Br)cc(Br)c2c1[nH]c(=O)c1ccccc12,98.6%,57%,80.1%,27.8%,31.5%,10.9%,68.6%,53.8%,93.2%,80.8%
Nc1cc(-c2ccc(Cl)cc2)nn1-c1nc2ccccc2nc1Cc1ccccc1,100%,78.6%,94.1%,87%,99.2%,103%,,,,
O=C(CCC(C(=O)c1ccccc1)c1ccccc1)c1ccccc1 (stereo unspecified),45.4%,76.2%,79.7%,72.1%,102%,72.2%,52%,80.6%,38.2%,
O=c1oc2c(cc1-c1ccc(F)cc1)C(O)Oc1ccccc1-2 (stereo unspecified),76.1%,51.2%,95.4%,84.1%,72.3%,94.4%,74%,89.5%,113%,68.3%
O=[N+]([O-])c1ccc2ncccc2c1Cl,77.4%,119%,45.6%,30.2%,66.7%,56.2%,32%,100%,12.3%,30%
O=S(=O)(Oc1ccc(-c2ccc3sccc3c2)cc1)c1ccccc1,111%,95.8%,97.7%,97.7%,99.8%,112%,87%,89.2%,98.9%,91.7%
O=C(N/N=C/c1ccc([N+](=O)[O-])cc1)c1ccccc1Nc1cccc(C(F)(F)F)c1,80.9%,92.4%,99.5%,78.4%,173%,91%,76.9%,-6.91% (active),91.9%,109%
NC1=CC(=O)C(=O)c2cccnc21,77.9%,98.3%,70%,47.8%,113%,60.1%,83.1%,92.6%,82.9%,106%
Cc1ccc(C(=O)C2C(=O)C3CCC2C3)cc1 (stereo unspecified),111%,98.5%,97.3%,90.2%,111%,100%,96.1%,109%,96.3%,105%
CC(=O)OC1C=CC(OC(C)=O)O1 (stereo unspecified),88.9%,99.3%,89.8%,59.4%,102%,97.9%,89%,81.3%,76.6%,90%
CCCC1(CN2c3ccccc3Sc3ccc(Cl)cc32)CCN(CC)C1 (stereo unspecified),-3.45% (active),-12.8% (active),23.1%,-1.01% (active),-56.6% (active),0.109% (active),-14.2% (active),8.05% (active),-11.2% (active),-27.9% (active)
CN1C(=O)C2(Nc3cc(Cl)ccc3S2)c2cc(Cl)ccc21 (stereo unspecified),108%,79.2%,82.2%,56.9%,125%,92.3%,82.2%,73%,71.6%,82.5%
Cc1cc(=O)n2nnc3cc(C(F)(F)F)ccc3n12,99.2%,107%,106%,84%,93.6%,108%,113%,103%,103%,91.3%
O=C(Nc1cc(Cl)cc2c1-c1ccc(Cl)cc1C2O)C(Cl)Cl (stereo unspecified),110%,69%,82.2%,74%,118%,61.9%,67.5%,74.4%,69.1%,78.8%
O=C(COc1cccc(/C=C2\CSc3ccccc3C2=O)c1)c1ccc(Cl)cc1,-71.6% (active),68.1%,-6.61% (active),-79% (active),-4.52% (active),-65.6% (active),-65.2% (active),54%,-51.6% (active),-67.3% (active)
OCC1OC(n2cnc3c(NCc4ccco4)ncnc32)C(O)C1O (stereo unspecified),76%,65.3%,7.6% (active),20.4%,41.4%,4.08% (active),14.1%,9.69% (active),6.74% (active),-4.64% (active)
NC(N)=N/N=C(\N=Nc1ccccc1)c1ccc(Cl)cc1,52.5%,49.2%,76.3%,4.05% (active),65.8%,25.1%,1.66% (active),14.7%,-4.7% (active),2.47% (active)
NS(=O)(=O)Oc1ccc2c(ccn2C(=O)C23CC4CC(CC(C4)C2)C3)c1,116%,109%,97.8%,80.4%,106%,101%,94.4%,98.1%,99%,101%
